Only some compounds are listed: those with a hit (about 6.4% of all), similar ones and a draw of the others.
KinaseGlo FLuc – counter-screen: inhibitors of Kinase-Glo firefly luciferase | AID 1379 | Potency, µM (series often up to 38.3 µM), for inactives: at the top dose activity change, negative = inhibition, most hits filed as inhibitors | Kinase-Glo luciferase, ATP luminescence, 8 min | 200,000 tested, 0.28% active | Q27757; note: nearly all actives have a fitted effect of over 60% in size
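Recombinant Kinase-Glo luciferase, 10 uM ATP (linear range), luciferin; imidazole pH 7.2 / KCl / MgCl2 / Tween / BSA buffer; 8 min RT; luminescence.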
Gal4-VP16 FLuc – Gal4-VP16 reporter inhibition counter-screen. Drosophila S2 Gal4-VP16 UAS-luciferase, luminescence, 20 h. Potency, µM (titrated, usually from 53.6 µM), for inactives: top-dose activity, negative = inhibition, usual class: inhibitors. 310,000 tested, 3.5% active. AID 2546;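 note: Gal4-VP16 expression switched on by copper sulfate through the metallothionein promoter; nearly all actives have a fitted effect of over 50% in size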
RORg inh – ROR gamma (mouse) transcription inhibition; P51450; Drosophila S2 Gal4-RORgamma UAS-luciferase reporter, 20 h; Potency, µM (doses to about 53.6 µM), without a hit: at the highest dose activity change, negative = inhibition, most hits filed as inhibitors; 310,000 tested, 5.4% active; AID 2551; note: nearly all actives have a fitted effect of over 60% in size
Target sequence (P51450 whole entry, looked up, the tested form may be a part): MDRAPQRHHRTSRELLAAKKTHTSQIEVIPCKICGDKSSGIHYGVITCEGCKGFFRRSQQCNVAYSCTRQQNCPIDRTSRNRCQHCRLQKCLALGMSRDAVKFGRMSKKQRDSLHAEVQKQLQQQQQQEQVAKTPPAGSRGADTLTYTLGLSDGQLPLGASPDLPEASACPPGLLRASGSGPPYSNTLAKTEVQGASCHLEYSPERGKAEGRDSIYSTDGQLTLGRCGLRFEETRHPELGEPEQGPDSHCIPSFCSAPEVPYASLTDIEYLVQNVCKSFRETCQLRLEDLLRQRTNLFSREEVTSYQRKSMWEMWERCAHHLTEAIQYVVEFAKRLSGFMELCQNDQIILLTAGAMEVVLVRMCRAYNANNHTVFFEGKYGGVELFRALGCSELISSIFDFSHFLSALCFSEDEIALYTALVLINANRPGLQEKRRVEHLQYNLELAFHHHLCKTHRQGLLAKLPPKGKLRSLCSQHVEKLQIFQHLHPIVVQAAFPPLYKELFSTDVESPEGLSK
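A Gal4/UAS one-hybrid system in insect cells: metallothionein-promoter Gal4–ROR gamma fusion plus Photinus luciferase reporter. Copper sulfate 700 uM final, 20 hr ambient incubation, luminescent detection after 10 min with reagent.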
* = called active by the depositor; [ ] = remark or other dose. Calls come from the whole dose curve; as a rule, active = well fitted curve in the direction sought with a large enough effect; inconclusive = small, poorly fitted or top-dose-only effect, or another doubt; inactive = no such curve, though single readings can be large; an effect the other way counts as inactive or inconclusive. % is set by controls: 0 for no effect and ±100 for the full control effect; potency is the fitted concentration of half-maximal effect.

O=C(Cc1ccccc1)NN1C(=O)/C(=C/c2ccccc2C(=O)O)SC1=S was read as Gal4-VP16 FLuc -1% and RORg inh -26%.
`CN1C(=O)C2(Oc3ccccc3C3CC(c4ccccc4)=NN32)c2ccccc21` (stereo unspecified) gave KinaseGlo FLuc -2%, Gal4-VP16 FLuc 2% and RORg inh -43%.
For CN(C)S(=O)(=O)c1ccc(C(=O)Nc2nc(-c3cc4ccccc4o3)cs2)cc1 the results were KinaseGlo FLuc -4%, Gal4-VP16 FLuc 6.3µM* and RORg inh inconclusive.
For Cc1ccc2nc(NC(=O)CCCc3nc4ccccc4s3)sc2c1 the results were KinaseGlo FLuc -1%, Gal4-VP16 FLuc 15% and RORg inh 19%.
For Cc1cc(C)c(S(=O)(=O)N2CCCOC2CNC(=O)C(=O)NCc2ccco2)c(C)c1 (stereo unspecified) the results were KinaseGlo FLuc -2%, Gal4-VP16 FLuc -1% and RORg inh -5%.
`CC(C)c1ccc(NC(=O)Cc2c(C(=O)O)n(C)c3ccccc23)cc1` gave Gal4-VP16 FLuc -3% and RORg inh 22%.
`CC12C=C(/C=C/c3ccc(F)cc3)C(C)(C1)C(c1ccc(F)cc1)CC2=O` (stereo unspecified) gave Gal4-VP16 FLuc 2%[10 µM] and RORg inh 1%[10 µM].
Cn1c2ccccc2c(=O)c2c(=O)n(Cc3ccccc3)c(-c3ccc(F)cc3)nc21 was read as Gal4-VP16 FLuc 0% and RORg inh 10%.
For S=C(NCCN1CCOCC1)N/N=C/c1ccccc1 the results were KinaseGlo FLuc -4%, Gal4-VP16 FLuc inconclusive and RORg inh 13µM*.
For CCS(=O)(=O)N1CCC(NC(=O)C(Cc2cccc(OC)c2OC)NC(C)=O)CC1 (stereo unspecified) the results were Gal4-VP16 FLuc 9% and RORg inh inconclusive.
Cc1ccc(Cc2cnc(N3C(=N)SC(C)C3=O)s2)cc1 (stereo unspecified) was read as KinaseGlo FLuc 0%, Gal4-VP16 FLuc 3.2µM* and RORg inh 5µM*.
For Cc1ccc(CSc2ncnc3onc(C)c23)cc1 the results were Gal4-VP16 FLuc -5% and RORg inh -1%.
Screening COc1ccc(Cc2nnc(SCC(=O)NCC3CCCO3)o2)cc1 (stereo unspecified) returned KinaseGlo FLuc -1%, Gal4-VP16 FLuc 9% and RORg inh 23%.
For CCNC(=S)N/N=C/c1ccc(OCCOc2ccccc2C)cc1 the results were KinaseGlo FLuc 3%, Gal4-VP16 FLuc 10µM* and RORg inh 4.5µM*.
Screening CN1CCN(C(=O)CCN2C(=O)/C(=C/c3ccccc3Cl)SC2=S)CC1 returned KinaseGlo FLuc 0%, Gal4-VP16 FLuc -1% and RORg inh 18µM*.
CCN(CC)C(=O)Oc1c(Cl)cc(Cl)c2cccnc12 was read as KinaseGlo FLuc 2%, Gal4-VP16 FLuc -11% and RORg inh 3%.
Screening CCN(CC)c1ccc(/C=N/NC(=S)NCc2ccc(OC)cc2)cc1 returned KinaseGlo FLuc 5%, Gal4-VP16 FLuc 1.4µM* and RORg inh 0.89µM*.
`Cc1ccc(S(=O)(=O)CCNC(=O)Cc2ccc(Cl)cc2)cc1` gave KinaseGlo FLuc -1%, Gal4-VP16 FLuc -8% and RORg inh 16%.
CCOC(=O)c1c(S(=O)(=O)NCC(=O)N2CCN(c3ccc(OC)cc3)CC2)c(C)n(C)c1C was read as Gal4-VP16 FLuc 2% and RORg inh -18%.
For Cc1ccc2c(c1)C(=O)[C@@]1(O)CCN(c3ccccc3)C1=N2 the results were KinaseGlo FLuc 0%, Gal4-VP16 FLuc 7% and RORg inh inconclusive.
`Cc1noc(C)c1CSc1ncnc2sc(C)c(C)c12` gave KinaseGlo FLuc 0%, Gal4-VP16 FLuc -4% and RORg inh 7%.
Screening COc1ccc(C)c2sc(NNC(=O)COc3ccccc3)nc12 returned KinaseGlo FLuc 3%, Gal4-VP16 FLuc -4% and RORg inh 7.1µM*.
Screening CC(Sc1nncs1)C(=O)Nc1ccc2c(c1)OCO2 (stereo unspecified) returned KinaseGlo FLuc 0%, Gal4-VP16 FLuc 6% and RORg inh 44%.
Screening COc1ccc(C(=O)n2nnc3ccccc32)cc1OC returned KinaseGlo FLuc -2%, Gal4-VP16 FLuc -5% and RORg inh inconclusive.
For O=C(O)COc1ccc(/C=N/NC(=O)c2cccc3ccccc23)cc1 the results were Gal4-VP16 FLuc -1% and RORg inh -2%.
COc1ccc(-c2cn3cc(C)ccc3n2)cc1Br was read as KinaseGlo FLuc -16%, Gal4-VP16 FLuc 7.1µM* and RORg inh inconclusive.
For Cc1c(Cl)cccc1NC(=O)CNC(=O)c1ccc(F)cc1 the results were KinaseGlo FLuc 1%, Gal4-VP16 FLuc -3% and RORg inh 12%.
`NCCCCCCCCCCNCCCN` gave Gal4-VP16 FLuc 10% and RORg inh -5%.
`Cc1nnnn1/C(=C\c1ccccc1)C(=O)OCC(=O)NC(C)(C)C` gave KinaseGlo FLuc 0%, Gal4-VP16 FLuc 20µM* and RORg inh 13µM*.
